These results are taken from the supplement of paper PMC7380943.

± gives the standard deviation of the averaged measurements.
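Further: compound given one day ahead of doxycycline, which switches on I-SceI endonuclease to cut the chromosomally integrated reporter and create DSBs.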

This assay has as its system CLZ3 (HCA2 human fibroblast dual HR-NHEJ reporter). Kind of assay: NHEJ repair efficiency (GFP+ cells) relative to control (log10 fold); higher = more non-homologous end joining. The settings on record: 5 µM; doxycycline 0.5 ug/mL.
As to `CC=C1[C@H](O[C@@H]2O[C@H](CO)[C@@H](O)[C@H](O)[C@H]2O)OC=C(C(=O)OC)[C@H]1CC(=O)OC[C@H]1O[C@@H](OCCc2ccc(O)cc2)[C@H](O)[C@@H](O)[C@@H]1O` (stereo in doubt) [Specnuezhenide], the “NHEJ repair efficiency (log10)” value turned out to be 0.00632.
Regarding `O=c1c(-c2ccc(O)cc2)coc2c([C@@H]3O[C@H](CO)[C@@H](O)[C@H](O)[C@H]3O)c(O)ccc12` [Puerarin], the “NHEJ repair efficiency (log10)” value was found to be 0.0163.
In the case of `O=c1cc(-c2ccc(O)c(O)c2)oc2c([C@@H]3O[C@H](CO)[C@@H](O)[C@H](O)[C@H]3O)c(O)cc(O)c12` [Orientin] it was 0.0454.
Consider `O=c1cc(-c2ccc(O)c(-c3c(O)cc(O)c4c(=O)cc(-c5ccc(O)cc5)oc34)c2)oc2cc(O)cc(O)c12` [Amentoflavone], for which the “NHEJ repair efficiency (log10)” value was 0.0928.
For the compound `C=C[C@@H]1CNC(=S)O1` [Epigoitrin], the “NHEJ repair efficiency (log10)” value is 0.17.
In the case of `O=c1c(O[C@@H]2O[C@H](CO)[C@H](O)[C@H](O)[C@H]2O)c(-c2ccc(O)c(O)c2)oc2cc(O)cc(O)c12` [Hyperoside] it was 0.0115.
In the case of `CCCOC(=O)c1cc(O)c(O)c(O)c1` [Propyl gallate] it was -0.0069.
In the case of `CC(C)=CCC12Oc3cc(O)ccc3C1(O)Oc1cc(O)c([C@H]3C=C(C)C[C@@H](c4ccc(O)cc4O)[C@@H]3C(=O)c3ccc(O)cc3O)c(O)c1C2=O` (stereo not given in full) [Sanggenon D] it was -0.0219; in that of `O=c1c(-c2ccc(O)cc2)coc2cc(O)cc(O)c12` [Genistein], -0.0971; in that of `O=c1cc(-c2ccc(O)cc2)oc2cc(O[C@@H]3O[C@H](CO)[C@@H](O)[C@H](O)[C@H]3O[C@@H]3OC[C@](O)(CO)[C@H]3O)cc(O)c12` [Apiin], 0.142.
On to `COc1c(O)cc2occ(-c3ccc(O)cc3)c(=O)c2c1O` [Tectorigenin], for which the “NHEJ repair efficiency (log10)” value is -0.0657.
`OC[C@H]1O[C@@H](Oc2cc(O)cc(/C=C/c3ccc(O[C@@H]4O[C@H](CO)[C@@H](O)[C@H](O)[C@H]4O)cc3O)c2)[C@H](O)[C@@H](O)[C@@H]1O` [Mulberroside A]: the “NHEJ repair efficiency (log10)” value is 0.049.
As for `Nc1ncnc2c1ncn2[C@@H]1O[C@H](CO)C[C@H]1O` [Cordycepin], the figure is 0.007; as for `COc1cc(O)cc(O)c1C(=O)/C=C/c1ccccc1` [Cardamonin], 0.233.
Consider `C[C@@H]1CC[C@@]2(OC1)O[C@H]1C[C@H]3[C@@H]4CC=C5C[C@@H](O[C@@H]6O[C@H](CO)[C@@H](O)[C@H](O)[C@H]6O)CC[C@]5(C)[C@H]4CC[C@]3(C)[C@H]1[C@@H]2C` [Diosgenin glucoside], for which the “NHEJ repair efficiency (log10)” value is -0.0975.
In the case of `C[C@@H]1O[C@@H](OC[C@H]2O[C@@H](OCCc3ccc(O)c(O)c3)[C@H](O)[C@@H](O[C@@H]3O[C@@H](C)[C@H](O)[C@@H](O)[C@H]3O)[C@@H]2OC(=O)/C=C/c2ccc(O)c(O)c2)[C@H](O)[C@H](O)[C@H]1O` [Poliumoside] it was 0.019; in that of `c1cc2c(c3c1CC1c4cc5c(cc4CCN1C3)OCO5)OCO2` (stereo not given) [Tetrahydrocoptisine], -0.0636; in that of `C[C@@H]1O[C@@H](O[C@@H]2[C@@H](O)[C@H](OCCc3ccc(O)c(O)c3)O[C@H](COC(=O)/C=C/c3ccc(O)c(O)c3)[C@H]2O)[C@H](O)[C@H](O)[C@H]1O` [Isoacteoside], -0.112.
In the case of `CC(=O)O[C@H]1CC(=O)OC(C)(C)[C@@H]2CC(=O)[C@]3(C)[C@H](CC[C@@]4(C)[C@@H](c5ccoc5)OC(=O)[C@H]5O[C@]543)[C@@]12C` [Nomilin] it was -0.276; in that of `CO[C@H]1O[C@@H]2O[C@@]3(C)CC[C@H]4[C@H](C)CC[C@@H]([C@H]1C)[C@@]24OO3` [Artemether], 0.125; in that of `C[C@@H]1C(=O)O[C@H]2C[C@@]34O[C@@H]5OC(=O)[C@H](O)[C@@]56[C@H](C(C)(C)C)[C@H](O)C(OC3=O)[C@]64[C@]21O` (stereo not given in full) [Ginkgolide J], 0.0205.
As for `O[C@@H]1[C@@H](O)[C@@H](OC/C=C/c2ccccc2)O[C@H](CO[C@@H]2OC[C@H](O)[C@H](O)[C@H]2O)[C@H]1O` [Rosavin], the figure is 0.0495.
As to `CC(=O)S[C@@H]1CC2=CC(=O)CC[C@]2(C)[C@H]2CC[C@@]3(C)[C@@H](CC[C@@]34CCC(=O)O4)[C@H]12` [Spironolactone], the “NHEJ repair efficiency (log10)” value was 0.15.
For `OCc1ccccc1O[C@@H]1O[C@H](CO)[C@@H](O)[C@H](O)[C@H]1O` [Salicoside], the “NHEJ repair efficiency (log10)” value is -0.0463.
In the case of `COc1cc(/C=C/C(=O)O)ccc1O` [Ferulaic Acid] it was -0.0555; in that of `Cc1cc(O)c(C(=O)CCC(C)C)c(=O)o1` [Pogostone], -0.0825.
As for `O=C(/C=C/c1ccc(O)c(O)c1)O[C@@H]1C[C@@](OC(=O)/C=C/c2ccc(O)c(O)c2)(C(=O)O)C[C@@H](O)[C@@H]1O` [Cynarin (1,5-Di-O-caffeoylquinic acid)], the figure is 0.0398; as for `O=C1c2c(O)cccc2C([C@@H]2O[C@H](CO)[C@@H](O)[C@H](O)[C@H]2O)c2cc(CO)cc(O)c21` (stereo not given in full) [Barbaloin], 0.0217.
As for `CC1(C)[C@@H](O[C@H]2O[C@H](C(=O)O)[C@@H](O)[C@H](O)[C@H]2O[C@@H]2O[C@H](C(=O)O)[C@@H](O)[C@H](O)[C@H]2O)CC[C@]2(C)[C@H]3C(=O)C=C4[C@@H]5C[C@@](C)(C(=O)O)CC[C@]5(C)CC[C@@]4(C)[C@]3(C)CC[C@@H]12` [Glycyrrhizic acid], the figure is 0.142; as for `C/C=C\c1ccc(OC)cc1` [cis-Anethol], 0.133.
As to `OC[C@H]1O[C@@H](O[C@@H]2OC=C[C@H]3[C@H](O)[C@@H]4O[C@]4(CO)[C@@H]23)[C@H](O)[C@@H](O)[C@@H]1O` [Catalpol], the “NHEJ repair efficiency (log10)” value amounted to 0.0212.
In the case of `CC(C)=CCC/C(C)=C/C=C/C(C)=C/C=C/C(C)=C/C=C/C=C(C)/C=C/C=C(C)/C=C/C=C(\C)CCC=C(C)C` [Lycopene] it was -0.109; in that of `O=C(O)c1ccccc1O` [Salicylic acid], 0.019; in that of `O=c1cc(-c2ccc(O)cc2)oc2cc(O)c([C@@H]3O[C@H](CO)[C@@H](O)[C@H](O)[C@H]3O)c(O)c12` [Isovitexin], 0.0409.
Consider `COc1cc([C@@H]2[C@H]3CO[C@@]4(O)C(=O)[C@@H]2C=C([C@H]2Oc5cc(O)cc(O)c5C(=O)[C@@H]2O)[C@@H]34)ccc1O` [Silydianin], for which the “NHEJ repair efficiency (log10)” value was -0.0155 ± 0.092.
In the case of `OC[C@H]1O[C@@H](Oc2ccc(O)cc2)[C@H](O)[C@@H](O)[C@@H]1O` [Arbutin] it was -0.0725.
As for `O=C1c2ccccc2C(=O)c2c1cc(O)c(CO)c2O` [Lucidin], the figure is 0.134.
In the case of `COc1ccc(CCC(=O)c2c(O)cc(OC3OC(CO)C(O)C(O)C3OC3OC(C)C(O)C(O)C3O)cc2O)cc1O` (stereo not given) [Neosperidin Dihydrochalcone], the “NHEJ repair efficiency (log10)” value is -0.0639.
As for `COc1ccc2c(c1OC)CN(C)CCc1cc3c(cc1C(=O)C2)OCO3` [Allocryptopine], the figure is 0.0337; as for `COc1c2c(cc3oc(CO)cc(=O)c13)O[C@H](C(C)(C)O)C2` [Cimifugin], 0.0139.
